{"source": "the supplement of paper PMC10849652", "note": "Of roughly 8,800 targets only a part is listed; those with a hit were picked by preference. About 0.5% of all pairs of compound and target were hits. Values without a mark were called inactive."}
{"compound": "Cc1cc(Nc2cc(N3CCN(C)CC3)nc(Sc3ccc(NC(=O)C4CC4)cc3)n2)n[nH]1 [tozasertib]", "assay": "log2 fold change, soluble protein after heating vs DMSO (PISA); higher = thermal stabilisation; K562 lysate, 10 uM; active = over 0.2 and 3.5 SD of the protein, either way, in both replicates (recomputed)", "in_short": "(§1)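 A 30 min treatment with 10 μM compound was applied to crude K562 extract at 1 mg/mL protein in PBS pH 7.4 with 1 mM MgCl2. Heating for 3 min spanned 48°C-58°C, after which aliquots were pooled, adjusted to 0.5% NP-40 at 4°C and spun at 21,000xg for 90 min. TMTpro 16plex LC-MS/MS of the supernatant, with channel sums equalised, gave values recorded as log-two fold change in thermal stability against solvent controls, from duplicates.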"}
{"target": "YES1 (UniProt P07947)", "log2 fold change": -0.105}
{"target": "XAB2 (UniProt Q9HCS7)", "log2 fold change": -0.073}
{"target": "VCPIP1 (UniProt Q96JH7)", "sequence (Q96JH7 whole entry, looked up)": "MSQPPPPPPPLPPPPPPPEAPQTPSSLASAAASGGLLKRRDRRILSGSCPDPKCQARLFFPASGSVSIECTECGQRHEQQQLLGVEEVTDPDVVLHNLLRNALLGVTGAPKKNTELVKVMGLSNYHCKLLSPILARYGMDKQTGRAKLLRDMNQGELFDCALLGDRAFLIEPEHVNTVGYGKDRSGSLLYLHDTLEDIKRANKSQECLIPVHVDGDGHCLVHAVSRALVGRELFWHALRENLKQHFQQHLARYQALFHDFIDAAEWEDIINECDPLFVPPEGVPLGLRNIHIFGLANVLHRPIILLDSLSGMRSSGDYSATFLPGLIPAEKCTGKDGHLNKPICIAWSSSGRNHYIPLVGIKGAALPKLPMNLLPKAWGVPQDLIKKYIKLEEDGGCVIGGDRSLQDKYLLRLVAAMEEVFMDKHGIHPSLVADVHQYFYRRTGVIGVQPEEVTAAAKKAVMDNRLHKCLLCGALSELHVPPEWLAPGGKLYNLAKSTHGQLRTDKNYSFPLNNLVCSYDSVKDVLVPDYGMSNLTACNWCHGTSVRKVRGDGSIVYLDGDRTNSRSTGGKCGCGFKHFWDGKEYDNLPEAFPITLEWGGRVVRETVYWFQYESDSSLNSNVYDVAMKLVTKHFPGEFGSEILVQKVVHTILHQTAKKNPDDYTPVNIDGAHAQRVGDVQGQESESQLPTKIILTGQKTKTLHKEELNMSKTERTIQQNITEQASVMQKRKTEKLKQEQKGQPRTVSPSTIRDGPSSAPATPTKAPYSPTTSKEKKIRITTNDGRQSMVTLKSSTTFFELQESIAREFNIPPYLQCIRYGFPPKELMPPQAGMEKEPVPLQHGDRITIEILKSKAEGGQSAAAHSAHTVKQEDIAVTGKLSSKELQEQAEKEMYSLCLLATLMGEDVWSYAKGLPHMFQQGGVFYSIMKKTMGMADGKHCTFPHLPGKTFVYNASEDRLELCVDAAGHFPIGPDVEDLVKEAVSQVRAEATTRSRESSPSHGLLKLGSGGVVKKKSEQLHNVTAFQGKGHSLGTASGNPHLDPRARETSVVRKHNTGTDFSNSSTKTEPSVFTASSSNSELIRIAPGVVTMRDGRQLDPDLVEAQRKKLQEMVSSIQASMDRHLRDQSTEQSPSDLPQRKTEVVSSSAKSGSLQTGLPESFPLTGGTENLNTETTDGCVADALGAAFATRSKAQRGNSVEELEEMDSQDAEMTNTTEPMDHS", "log2 fold change": -0.028}
{"target": "ZC3H13 (UniProt Q5T200)", "log2 fold change": 0.062}
{"target": "ZNF609 (UniProt O15014)", "log2 fold change": 0.024}
{"target": "ZC3H11A (UniProt O75152)", "sequence (O75152 whole entry, looked up)": "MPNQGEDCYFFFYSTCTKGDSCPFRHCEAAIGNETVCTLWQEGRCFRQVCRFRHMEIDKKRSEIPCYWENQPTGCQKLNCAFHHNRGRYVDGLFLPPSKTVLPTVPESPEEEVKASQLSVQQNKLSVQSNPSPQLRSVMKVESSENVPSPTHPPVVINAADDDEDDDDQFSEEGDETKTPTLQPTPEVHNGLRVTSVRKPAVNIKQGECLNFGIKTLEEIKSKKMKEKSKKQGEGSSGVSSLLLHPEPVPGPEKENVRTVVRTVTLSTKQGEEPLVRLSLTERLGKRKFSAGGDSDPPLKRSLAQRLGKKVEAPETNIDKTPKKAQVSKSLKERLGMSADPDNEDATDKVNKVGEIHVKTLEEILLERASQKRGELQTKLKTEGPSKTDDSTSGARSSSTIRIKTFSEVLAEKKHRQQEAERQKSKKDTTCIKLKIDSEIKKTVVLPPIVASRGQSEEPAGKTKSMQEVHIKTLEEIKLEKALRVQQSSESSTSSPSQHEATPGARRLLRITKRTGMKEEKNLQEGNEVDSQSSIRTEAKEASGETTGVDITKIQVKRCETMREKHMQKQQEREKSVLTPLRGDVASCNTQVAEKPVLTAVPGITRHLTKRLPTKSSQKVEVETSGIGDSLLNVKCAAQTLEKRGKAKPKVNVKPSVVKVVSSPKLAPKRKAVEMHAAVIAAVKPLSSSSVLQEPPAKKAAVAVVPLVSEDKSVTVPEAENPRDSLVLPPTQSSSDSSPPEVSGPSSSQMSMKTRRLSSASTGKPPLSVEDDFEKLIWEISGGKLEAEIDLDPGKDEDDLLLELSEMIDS", "log2 fold change": 0.016}
{"target": "VPS28 (UniProt Q9UK41)", "log2 fold change": -0.03}
{"target": "ZMYM4 (UniProt Q5VZL5)", "log2 fold change": 0.028}
{"target": "ZNF217 (UniProt O75362)", "log2 fold change": 0.044}
{"target": "YDJC (UniProt A8MPS7)", "log2 fold change": 0.022}
{"target": "XPNPEP1 isoform 3 (UniProt Q9NQW7)", "log2 fold change": -0.024}
{"target": "USP9X (UniProt Q93008)", "log2 fold change": 0.011}
{"target": "UQCRC2 (UniProt P22695)", "sequence (P22695 whole entry, looked up)": "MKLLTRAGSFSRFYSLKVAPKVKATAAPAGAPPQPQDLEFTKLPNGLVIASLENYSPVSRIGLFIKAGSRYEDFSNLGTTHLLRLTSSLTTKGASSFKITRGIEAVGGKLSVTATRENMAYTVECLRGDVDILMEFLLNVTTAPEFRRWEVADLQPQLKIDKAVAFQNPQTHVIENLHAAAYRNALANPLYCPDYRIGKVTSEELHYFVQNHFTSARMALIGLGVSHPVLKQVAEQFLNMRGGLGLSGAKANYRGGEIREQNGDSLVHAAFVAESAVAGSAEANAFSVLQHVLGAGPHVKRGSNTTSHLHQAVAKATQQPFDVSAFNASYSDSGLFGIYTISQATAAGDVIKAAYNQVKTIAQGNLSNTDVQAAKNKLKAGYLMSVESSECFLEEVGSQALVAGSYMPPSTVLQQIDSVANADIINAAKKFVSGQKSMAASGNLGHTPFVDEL", "log2 fold change": -0.025}
{"target": "WRB (UniProt O00258)", "log2 fold change": -0.033}
{"target": "ZBTB33 (UniProt Q86T24)", "log2 fold change": 0.048}
{"target": "WDR62 isoform 4 (UniProt O43379)", "log2 fold change": 0.034}
{"target": "XPO6 (UniProt Q96QU8)", "log2 fold change": 0.072}
{"target": "VPS35L (UniProt Q7Z3J2)", "log2 fold change": 0.026}
{"target": "YEATS4 (UniProt O95619)", "sequence (O95619 whole entry, looked up)": "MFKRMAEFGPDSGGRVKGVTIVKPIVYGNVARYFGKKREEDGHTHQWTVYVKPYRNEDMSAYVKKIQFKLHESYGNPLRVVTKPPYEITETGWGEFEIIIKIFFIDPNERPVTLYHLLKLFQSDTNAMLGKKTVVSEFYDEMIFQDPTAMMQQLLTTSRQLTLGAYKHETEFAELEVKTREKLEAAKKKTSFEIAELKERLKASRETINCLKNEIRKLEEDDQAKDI", "log2 fold change": -0.006}
{"target": "YWHAQ (UniProt P27348)", "log2 fold change": -0.024}
{"target": "VRK1 (UniProt Q99986)", "sequence (Q99986 whole entry, looked up)": "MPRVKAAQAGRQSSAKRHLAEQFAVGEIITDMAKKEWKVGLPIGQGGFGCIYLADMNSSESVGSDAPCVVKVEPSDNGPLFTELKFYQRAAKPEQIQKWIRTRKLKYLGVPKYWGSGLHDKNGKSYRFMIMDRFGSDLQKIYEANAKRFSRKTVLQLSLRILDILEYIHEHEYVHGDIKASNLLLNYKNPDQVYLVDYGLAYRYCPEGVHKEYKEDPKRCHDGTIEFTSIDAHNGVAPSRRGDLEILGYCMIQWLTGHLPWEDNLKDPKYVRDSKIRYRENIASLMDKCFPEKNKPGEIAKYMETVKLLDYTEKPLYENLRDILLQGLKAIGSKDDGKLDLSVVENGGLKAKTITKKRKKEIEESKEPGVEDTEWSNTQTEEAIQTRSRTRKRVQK", "log2 fold change": -0.052}
{"target": "ZC3HC1 (UniProt Q86WB0)", "log2 fold change": -0.036}
{"target": "USP3 (UniProt Q9Y6I4)", "log2 fold change": 0.021}
{"target": "VPS11 (UniProt Q9H270)", "sequence (Q9H270 whole entry, looked up)": "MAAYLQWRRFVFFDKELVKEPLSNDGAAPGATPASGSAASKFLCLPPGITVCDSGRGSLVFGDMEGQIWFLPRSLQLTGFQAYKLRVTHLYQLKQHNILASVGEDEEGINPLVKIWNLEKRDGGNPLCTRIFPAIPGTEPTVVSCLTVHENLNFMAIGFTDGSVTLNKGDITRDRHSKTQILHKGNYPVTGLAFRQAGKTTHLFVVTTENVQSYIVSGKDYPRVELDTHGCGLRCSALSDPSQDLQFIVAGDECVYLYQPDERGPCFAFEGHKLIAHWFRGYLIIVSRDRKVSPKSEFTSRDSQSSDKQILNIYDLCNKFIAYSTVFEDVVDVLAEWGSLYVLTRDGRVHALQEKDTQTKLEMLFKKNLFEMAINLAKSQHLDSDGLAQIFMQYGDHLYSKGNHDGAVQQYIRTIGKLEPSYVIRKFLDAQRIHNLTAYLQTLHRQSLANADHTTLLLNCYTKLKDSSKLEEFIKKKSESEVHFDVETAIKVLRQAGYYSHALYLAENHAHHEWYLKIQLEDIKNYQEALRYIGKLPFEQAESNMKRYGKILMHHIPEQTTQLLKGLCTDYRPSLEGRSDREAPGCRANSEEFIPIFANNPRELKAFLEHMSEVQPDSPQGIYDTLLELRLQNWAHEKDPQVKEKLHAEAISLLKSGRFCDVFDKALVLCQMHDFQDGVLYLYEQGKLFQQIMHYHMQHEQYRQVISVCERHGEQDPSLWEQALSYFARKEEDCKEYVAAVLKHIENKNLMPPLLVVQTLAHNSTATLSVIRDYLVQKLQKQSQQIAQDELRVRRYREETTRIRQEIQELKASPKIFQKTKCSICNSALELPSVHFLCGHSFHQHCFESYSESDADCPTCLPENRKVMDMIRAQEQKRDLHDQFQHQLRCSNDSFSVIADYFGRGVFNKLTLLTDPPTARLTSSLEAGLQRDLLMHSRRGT", "log2 fold change": 0.024}
{"target": "VPS16 (UniProt Q9H269)", "log2 fold change": 0.004}
{"target": "WDR20 isoform 7 (UniProt Q8TBZ3)", "log2 fold change": 0}
{"target": "VAV3 isoform 4 (UniProt Q9UKW4)", "sequence (Q9UKW4 whole entry, looked up)": "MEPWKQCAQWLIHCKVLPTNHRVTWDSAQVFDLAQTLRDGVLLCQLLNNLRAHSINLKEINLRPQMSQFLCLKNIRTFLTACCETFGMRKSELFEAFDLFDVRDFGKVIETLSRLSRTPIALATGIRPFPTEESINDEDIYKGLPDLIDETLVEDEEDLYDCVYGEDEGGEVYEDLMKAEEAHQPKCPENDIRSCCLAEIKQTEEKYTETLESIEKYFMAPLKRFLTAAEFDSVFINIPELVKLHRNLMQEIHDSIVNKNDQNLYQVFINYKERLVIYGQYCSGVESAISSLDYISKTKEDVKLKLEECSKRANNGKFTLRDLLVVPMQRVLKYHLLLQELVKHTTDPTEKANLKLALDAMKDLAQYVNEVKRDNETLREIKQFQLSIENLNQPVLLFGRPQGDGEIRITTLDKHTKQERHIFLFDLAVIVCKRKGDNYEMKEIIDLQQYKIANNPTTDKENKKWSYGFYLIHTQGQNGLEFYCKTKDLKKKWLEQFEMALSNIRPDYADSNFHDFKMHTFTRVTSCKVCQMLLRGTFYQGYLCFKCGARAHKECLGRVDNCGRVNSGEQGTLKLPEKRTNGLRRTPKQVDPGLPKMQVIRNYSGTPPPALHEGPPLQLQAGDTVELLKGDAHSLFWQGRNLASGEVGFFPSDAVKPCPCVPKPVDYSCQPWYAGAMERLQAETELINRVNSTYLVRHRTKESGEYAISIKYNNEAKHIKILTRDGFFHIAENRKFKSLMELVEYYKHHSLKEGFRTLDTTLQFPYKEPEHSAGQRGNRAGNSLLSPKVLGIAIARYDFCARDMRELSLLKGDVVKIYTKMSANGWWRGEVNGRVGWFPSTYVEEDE", "log2 fold change": -0.093}
{"target": "WRNIP1 (UniProt Q96S55)", "log2 fold change": 0.022}
{"target": "UNC13D (UniProt Q70J99)", "log2 fold change": -0.015}
{"target": "VARS (UniProt P26640)", "log2 fold change": -0.021}
{"target": "UTP18 (UniProt Q9Y5J1)", "log2 fold change": 0.074}
{"compound": "Cc1ccc(-n2nc(C(C)(C)C)cc2NC(=O)Nc2ccc(OCCN3CCOCC3)c3ccccc23)cc1 [doramapimod]", "assay": "log2 fold change, soluble protein after heating vs DMSO (PISA); higher = thermal stabilisation; K562 lysate, 10 uM; active = over 0.2 and 3.5 SD of the protein, either way, in both replicates (recomputed)", "in_short": "as §1"}
{"target": "YES1 (UniProt P07947)", "log2 fold change": -0.005}
{"target": "XAB2 (UniProt Q9HCS7)", "log2 fold change": 0.01}
{"target": "VCPIP1 (UniProt Q96JH7)", "log2 fold change": 0.025}
{"target": "ZC3H13 (UniProt Q5T200)", "log2 fold change": 0.149}
{"target": "ZNF609 (UniProt O15014)", "log2 fold change": -0.064}
{"target": "ZC3H11A (UniProt O75152)", "log2 fold change": 0.013}
{"target": "VPS28 (UniProt Q9UK41)", "log2 fold change": -0.005}
{"target": "ZMYM4 (UniProt Q5VZL5)", "log2 fold change": 0.031}
{"target": "ZNF217 (UniProt O75362)", "log2 fold change": 0.004}
{"target": "YDJC (UniProt A8MPS7)", "log2 fold change": 0.025}
{"target": "XPNPEP1 isoform 3 (UniProt Q9NQW7)", "log2 fold change": -0.003}
{"target": "USP9X (UniProt Q93008)", "log2 fold change": 0.004}
{"target": "UQCRC2 (UniProt P22695)", "log2 fold change": -0.027}
{"target": "WRB (UniProt O00258)", "log2 fold change": -0.074}
{"target": "ZBTB33 (UniProt Q86T24)", "log2 fold change": 0.022}
{"target": "WDR62 isoform 4 (UniProt O43379)", "log2 fold change": 0.038}
{"target": "XPO6 (UniProt Q96QU8)", "log2 fold change": 0.034}
{"target": "VPS35L (UniProt Q7Z3J2)", "log2 fold change": 0.02}
{"target": "YEATS4 (UniProt O95619)", "log2 fold change": 0.064}
{"target": "YWHAQ (UniProt P27348)", "log2 fold change": -0.043}
{"target": "VRK1 (UniProt Q99986)", "log2 fold change": -0.052}
{"target": "ZC3HC1 (UniProt Q86WB0)", "log2 fold change": 0.025}
{"target": "USP3 (UniProt Q9Y6I4)", "log2 fold change": -0.03}
{"target": "VPS11 (UniProt Q9H270)", "log2 fold change": 0.039}
{"target": "VPS16 (UniProt Q9H269)", "log2 fold change": -0.013}
{"target": "WDR20 isoform 7 (UniProt Q8TBZ3)", "log2 fold change": -0.022}
{"target": "VAV3 isoform 4 (UniProt Q9UKW4)", "log2 fold change": 0.325}
{"target": "WRNIP1 (UniProt Q96S55)", "log2 fold change": 0.001}
{"target": "UNC13D (UniProt Q70J99)", "log2 fold change": 0.009}
{"target": "VARS (UniProt P26640)", "log2 fold change": 0.022}
{"target": "UTP18 (UniProt Q9Y5J1)", "log2 fold change": -0.025}
{"compound": "Cc1ccc(NC(=O)c2ccc(CN3CC[C@H](N(C)C)C3)c(C(F)(F)F)c2)cc1Nc1nccc(-c2cncnc2)n1 [bafetinib]", "assay": "log2 fold change, soluble protein after heating vs DMSO (PISA); higher = thermal stabilisation; K562 lysate, 10 uM; active = over 0.2 and 3.5 SD of the protein, either way, in both replicates (recomputed)", "in_short": "as §1"}
{"target": "YES1 (UniProt P07947)", "log2 fold change": 0.155}
{"target": "XAB2 (UniProt Q9HCS7)", "log2 fold change": 0.065}
{"target": "VCPIP1 (UniProt Q96JH7)", "log2 fold change": -0.043}
{"target": "ZC3H13 (UniProt Q5T200)", "log2 fold change": 0.017}
{"target": "ZNF609 (UniProt O15014)", "log2 fold change": -0.111}
{"target": "ZC3H11A (UniProt O75152)", "log2 fold change": -0.113}
{"target": "VPS28 (UniProt Q9UK41)", "log2 fold change": 0.034}
{"target": "ZMYM4 (UniProt Q5VZL5)", "log2 fold change": 0.008}
{"target": "ZNF217 (UniProt O75362)", "log2 fold change": 0.037}
{"target": "YDJC (UniProt A8MPS7)", "log2 fold change": -0.017}
{"target": "XPNPEP1 isoform 3 (UniProt Q9NQW7)", "log2 fold change": -0.021}
{"target": "USP9X (UniProt Q93008)", "log2 fold change": -0.034}
{"target": "UQCRC2 (UniProt P22695)", "log2 fold change": -0.05}
{"target": "WRB (UniProt O00258)", "log2 fold change": -0.017}
{"target": "ZBTB33 (UniProt Q86T24)", "log2 fold change": 0.046}
{"target": "WDR62 isoform 4 (UniProt O43379)", "log2 fold change": -0.05}
{"target": "XPO6 (UniProt Q96QU8)", "log2 fold change": -0.105}
{"target": "VPS35L (UniProt Q7Z3J2)", "log2 fold change": -0.052}
{"target": "YEATS4 (UniProt O95619)", "log2 fold change": -0.033}
{"target": "YWHAQ (UniProt P27348)", "log2 fold change": -0.043}
{"target": "VRK1 (UniProt Q99986)", "log2 fold change": -0.042}
{"target": "ZC3HC1 (UniProt Q86WB0)", "log2 fold change": -0.019}
{"target": "USP3 (UniProt Q9Y6I4)", "log2 fold change": 0.01}
{"target": "VPS11 (UniProt Q9H270)", "log2 fold change": -0.077}
{"target": "VPS16 (UniProt Q9H269)", "log2 fold change": -0.051}
{"target": "WDR20 isoform 7 (UniProt Q8TBZ3)", "log2 fold change": 0.07}
{"target": "VAV3 isoform 4 (UniProt Q9UKW4)", "log2 fold change": 0.023}
{"target": "WRNIP1 (UniProt Q96S55)", "log2 fold change": -0.043}
{"target": "UNC13D (UniProt Q70J99)", "log2 fold change": -0.066}
{"target": "VARS (UniProt P26640)", "log2 fold change": -0.012}
{"target": "UTP18 (UniProt Q9Y5J1)", "log2 fold change": -0.084}
